Bioassay records from PubChem BioAssay.
Pf growth 96h = inhibits malaria parasite growth, 96 h. P. falciparum luciferase reporter growth, 96 h. Potency, µM (titrated, usually from 28.7 µM), inactives show top-dose activity change, negative = inhibition, actives largely listed as inhibitors. hit rate 6.9% among 320,000. AID 504834; also: potency is read from the fitted curve at half-maximal effect; % is scaled to controls: 0 for no effect and ±100 for the full control effect
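Readout is luminescence from an integrated firefly luciferase in P. falciparum. Red cells, 2% hematocrit and 0.05% parasitemia final, were cultured with compound through two parasite generations (96 hours) at 37 C, 5% CO2.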
NS1 inh = influenza NS1 inhibition; AID 2326; hit rate 0.4% among 270,000; Potency, µM (top dose mostly 46.1 µM), inactives show at the highest dose activity, positive = more growth; calls by dose curve; also: potency is read from the fitted curve at half-maximal effect; actives are rising curves; nearly all actives have a fitted effect of over 50% in size
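S. cerevisiae expressing influenza A NS1, grown in glucose, washed, then diluted 1:100 into pH 6.0 -URA galactose medium with 23 nl compound. Growth recovery read as OD600; NS1-free strain serves as control.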
Pf growth 48h = P. falciparum growth inhibition at 48 hours (one generation); P. falciparum luciferase growth in erythrocytes, 48 h; Potency, µM (series often up to 28.7 µM), without a hit: at the top dose activity change, negative = inhibition, usual class: inhibitors; hit rate 5.9% among 310,000; also: potency is read from the fitted curve at half-maximal effect; % is scaled to controls: 0 for no effect and ±100 for the full control effect
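In quantitative HTS format, infected erythrocytes bearing luciferase-reporter parasites were treated for a single generation at 37 C. Luminescence after adding detection reagent served as the growth measure.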
Shiga inhibitor = blocks Shiga toxin action in Vero cells | Vero cells, Shiga toxin protein synthesis inhibition reporter | inhibition, % at 38.7 µM | hit rate 9.2% among 290,000 | AID 2315; in the data active = inhibition mostly above about 28%, no sharp cut-off; inactive = mostly below about 43%; also: 0% is about no effect
Cycloheximide cs = counter-screen hit for Shiga toxin inhibitors, cycloheximide; AID 2314; max response, %; cell reporter, cycloheximide protein synthesis inhibition counterscreen; hit rate 12% among 300,000; in the data active = max response mostly above about 13%, no sharp cut-off; inactive = mostly below about 14%; also: read at 38.3 µM for the half of the compounds with a filed dose; 0% is about no effect
An asterisk follows results filed as active; i = inactive; u = inconclusive; x = no result shown; ! = repeats disagree; [ ] = dose if it differs, or a comment. Hits are enriched below; roughly 21% of the tested compounds scored in any of these assays. Unless noted, calls follow the shape of the dose curve; as a rule, active = well fitted inhibition curve with a large enough effect; inconclusive = small, poorly fitted or top-dose-only effect, or another doubt; inactive = no such curve, though single readings can be large or run the other way.

SMILES	Pf growth 96h	NS1 inh	Pf growth 48h	Shiga inhibitor	Cycloheximide cs
N/C(=N\OC(=O)COc1ccc(Br)cc1)c1ccncc1	31.7%	-1.2%	-16.5%	18.8	-2.8
CCCOC(=O)c1ccc(N)cc1	-10.6%	x	18.6%	x	x
Fc1ccc(Nc2nc3ccccc3s2)cc1	70.7%	x	146.6%	119.7*	39.6*
NS(=O)(=O)c1cccc(NC(=O)CC(NC(=O)c2ccccc2Cl)c2ccccc2)c1 (stereo not given)	15.7%	-4.4%	1.8%	7.4	-4.1
O=C(Nc1ccc2[nH]c(=S)sc2c1)c1ccccc1	90.6%	-5.4%	98.9%	0.0	1.0
O=C(Nc1ccc(CN2CCOCC2)cc1)c1cc(Br)ccc1Cl	u	-10.9%	15.0%	10.4	3.0
O=C(NC(=S)Nc1ccc(CN2CCOCC2)cc1)c1cccc([N+](=O)[O-])c1	22.5%	14.4%	16.0%	7.4	4.6
Cc1cc(C)n(C(=O)CCC(=O)NCc2ccccc2)n1	8.2%	-1.5%	-6.3%	-5.1	-3.7
CCOc1ccccc1CN1CCNC(=O)C1CC(=O)NCc1cc(C)n(C)n1 (stereo not given)	2.08µM*	4.5%	-10.0%	7.5	-2.3
C=CCSc1n[nH]c(-c2ccccc2)n1	46.8%	-11.8%	x	50.6*	30.4*
O=S(=O)(Nc1ccccc1N1CCCCC1)c1ccc(F)cc1F	u	-0.4%	0.0%	15.9	-4.8
CSc1ccccc1NC(=O)Nc1ccc(Cl)cc1	u	-130.1%	x	82.9	54.7*
COc1ccc(CNC(=O)C2CCN(S(=O)(=O)N3CCCCC3)CC2)c(OC)c1	-8.7%	-8.0%	3.3%	22.3	-4.3
O=C(NCCN1CCOCC1)C1CC(=O)N(c2cccc(C(F)(F)F)c2)C1 (stereo not given)	24.0%	x	u	x	x
O=C(CN1C(=O)c2ccccc2C1=O)Nc1ccc2c(c1)OCO2	x	8.0%	19.0%	-3.8	1.3
Cc1ccccc1C(=O)Nc1nnc(-c2ccc(C(C)(C)C)cc2)s1	i	11.6%	22.0%	-8.8	15.7*
CCOC(=O)c1ccc(NC(=O)COc2ccccc2CNC2CCCC2)cc1	0.0%	6.3%	4.65µM*	2.2	-0.7
Cc1ccc2oc(C(=O)NCC3CCOCC3)c(C)c2c1	10.4µM*	-2.3%	29.3%	59.2*	21.1
CCOC(=O)C1(CCOc2ccccc2)CCN(Cc2ccc(-n3cccn3)cc2)CC1	u	2.8%	14.7µM*	13.8	-2.4
CCN(C(=O)COC(=O)CN(C)S(=O)(=O)c1ccc(NC(C)=O)cc1)C1CCS(=O)(=O)C1 (stereo not given)	39.6%	1.1%	11.0%	3.7	-1.5
CCCCc1cc(=O)oc2cc(C)cc(OCC(=O)N3CCC(C(=O)O)(c4ccccc4)CC3)c12	u	22.3%	u	-3.5	-2.5
COc1ccc2cc(CN(C(=O)Nc3ccccc3OC)C3CCCC3)c(=O)[nH]c2c1	17.2%	5.2%	2.33µM*	-8.2	-4.8
O=C(N=Nc1c(O)n(C2OC(=O)c3ccccc32)c2ccccc12)c1ccco1 (stereo not given)	-2.8%	0.9%	6.2%	1.1	6.8
Oc1ccc(-c2cccc(-c3ccc(O)cc3)n2)cc1	-10.2%	-5.9%	15.1%	67.2*	38.9*
O=C(Cc1ccccc1)Nc1ccc(CN2CCOCC2)cc1	-13.1%	-8.0%	105.7%	80.8*	30.5*
SMILES	Pf growth 96h	NS1 inh	Pf growth 48h	Shiga inhibitor	Cycloheximide cs
COc1ccc(/C=N/NC(=O)c2nc(-c3ccccc3)cc(-c3ccccc3)n2)cc1O	u	6.1%	u	10.9	28.7*
COc1ccc(C(=O)Nn2c(C)nc3ccccc3c2=O)c(OC)c1	1.17µM*	-2.1%	21.7%	-2.6	3.9
CCOC(=O)c1ccc2nc(C)c(C)nc2c1	37.6%	5.3%	49.3%	61.1*	17.0
COc1cccc(C(=O)NCCS(=O)(=O)NCc2ccccn2)c1	22.8%	x	14.6%	x	x
CCc1cc(CNC(=O)CC2C(=O)NCCN2Cc2ccc(-c3ccccc3)cc2)on1 (stereo not given)	2.08µM*	17.5%	-15.6%	-3.9	3.2
Cc1cccc(C)c1N(CC(=O)Nc1cc(Cl)ccc1Oc1ccccc1)S(C)(=O)=O	u	-1.9%	10.4µM*	16.1	-2.6
O=C(NC1CCCCC1)N(Cc1cc2cc3c(cc2[nH]c1=O)OCCO3)C1CCCCC1	5.86µM*	4.5%	x	-6.4	-1.3
Cc1ccccc1NC(=O)c1csc2c1CCCC2	12.6%	-9.7%	u	100.0*	40.7*
Clc1nc(-c2ccccc2)cc(-c2ccccc2)n1	u	-5.6%	18.8%	16.6	17.2*
COc1ccc2cc(CN(CC3COCCO3)S(=O)(=O)c3ccccc3)c(=O)[nH]c2c1 (stereo not given)	13.0%[5.75 µM]	-8.7%	-15.8%	-17.7	-1.2
Cc1csc(NC(=O)C2CCN(S(=O)(=O)c3ccc4c(c3)oc(=O)n4C)CC2)n1	3.29µM*	4.9%	x	-18.6	-7.2
COc1cc(CNc2ccc3[nH]c(=O)[nH]c3c2)ccc1OCc1ccc(F)cc1	0.0%	17.7%	-6.6%	35.6*	31.4*
NCc1nc(-c2ccc(Cl)cc2)no1	11.8%	9.6%	15.1%	9.2	12.6
O=C(O)C(=O)/C=C(\O)c1ccc(Br)cc1	x	0.0%	x	x	x
CCCc1nnc(NC(=O)c2c(O)c3cccc4c3n(c2=O)CCC4)s1	u	-3.2%	-1.1%	-13.7	-4.5
CC(=O)N(C)c1ccc(N=Nc2c(C)[nH]n(C(N)=S)c2=O)cc1	43.1%	x	-3.2%	49.5*	39.3*
CCN(c1ccccc1)S(=O)(=O)c1ccc(Cl)c(C(=O)N(CC2CCCO2)C2CCS(=O)(=O)C2)c1 (stereo not given)	u	x	1.65µM*	-10.1	-2.1
Cc1sc(NC(=O)Cc2ccc3c(c2)OCO3)nc1-c1ccc2c(c1)CCN2C(=O)c1cccc(F)c1	6.57µM*	u	u	2.9	-1.1
O=C(Nc1ccc(CN2CCOCC2)cc1)c1cccs1	0.0%	-2.5%	115.3%	63.8*	27.1*
CC(=O)c1sc2nsc(SCCN3CCCC3)c2c1N	u	7.2%	u	31.2	20.1*
CC(=O)Nc1ccc(C(=O)OCCc2ccccc2)cc1	260.4%	-166.0%	157.6%	64.4*	41.8*
O=C(c1ccc2c(c1)OCCO2)N1CCN(c2ccc([N+](=O)[O-])cc2)CC1	13.8%	-5.1%	u	22.8	-1.8
Nc1nc(-c2ccccc2)c(C(=O)Nc2ccccc2)s1	24.9%	x	-2.2%	-8.5	-0.4
O=c1oc2ccccc2n1Cc1ccccc1	41.2%	2.2%	45.1%	-7.5	-5.3
Cc1ccc2c(c1)Oc1ccccc1C=C2C(=O)O	0.5%	1.6%	52.7%	-10.7	-1.8
CCn1cc(CNC(=O)NC2CCCCC2)c(C)n1	-18.5%	3.3%	55.3%	64.6*	19.2*
O=C(Nc1ccc(F)cc1)Nc1cccnc1Cl	52.2%	-2.7%	28.5%	58.3*	35.0*
